32 molecules from PMC5540273 (PLoS ONE, 2017) can be followed below.
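Note: KINOMEscan kinase panel screen.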

The test system of this assay is EPHB6. Conditions: concentration: 1 μM, replicates: in singlicate; n = 1.
For `Nc1ncc(-c2ccc3nccc(-c4ccncc4)c3c2)cc1S(=O)(=O)N1CCCCC1` [GSK1693850], the “%Inh” value is 43%.
With `COc1cccc(CC(=O)N2CCc3cc(-c4cn(C)c5ncnc(N)c45)ccc32)c1` [GSK2608899] the figure was 64%; with `CC(C)NCC(Cc1ccccc1)NC(=O)c1cc(Br)c(-c2ccnc3[nH]ccc23)s1.Cl.Cl` (centres unmarked) [GSK1383281], 6%.
Then `Nc1ncc(-c2cn[nH]c2)c2scc(-c3ccc4c(c3)CCN4C(=O)Cc3ccccc3)c12` [GSK2593067], with 97.6%; and `Cc1cccc(Nc2nc(NCCN)ncc2C(N)=O)c1` [GSK1292139], with 50%; and `CC(C)c1nc(-c2cccc(NS(=O)(=O)c3c(F)cccc3F)c2)c(-c2ccnc(Nc3ccc(N4CCOCC4)nc3)n2)s1.Cl` [GSK1723980], with 97.4%.
Then `Cc1ccc(-c2ccc3occ(-c4ccc(S(C)=O)cc4)c3c2)nn1` (centres unmarked), with 0%.
`COc1ccc(C2=C(Nc3cccc(O)c3)C(=O)NC2=O)cc1` [SB-390766]: the “%Inh” value was 10%.
For `COc1ccc(NC(=O)c2ccoc2)cc1-c1ccc(C(=O)NCC2CC2)cc1` [GW810437], the “%Inh” value was 24%.
Then `Cc1nn2c(=O)cc(N3CCO[C@H](C)C3)nc2n1Cc1cccc(Cl)c1Cl` [GSK2373693], with 3%; and `Cl.O=C(Nc1ccc(Oc2ccc3[nH]c(NC(=O)c4ccco4)nc3c2)cc1)Nc1cc(C(F)(F)F)ccc1F` [GW683134], with 93.7%; and `O=C(O)C(F)(F)F.O=c1[nH]ccc2nc(N[C@@H]3CCNC3)nc(Nc3ccc4c(c3)S(=O)(=O)CC4)c12` [GSK2181306], with 19%.
For the molecule `O=C(Nc1n[nH]c2cc(-c3cccs3)ccc12)C1CC1` [SB-731284], the “%Inh” value came out at 55%.
Then `CNc1nccc(-c2ccc3c(N)n[nH]c3c2)n1` [GSK2206003], with 11%; and `COc1cccc(NC(=O)NCCNc2ccnc(Nc3ccc(F)cc3)n2)c1` [GSK1379879], with 14%.
With `CN(c1ccc2c(c1)nc(NCc1ccccc1)n2C)c1ccnc(Nc2ccc(CS(C)(=O)=O)cc2)n1.Cl` [GW811603] the figure was 87%; with `Cc1ccc(O)cc1Nc1ccnc2cc(-c3ccc(CN4CCCCC4)o3)ccc12` [GW557777], 83%.
Then `Cc1cccc(Nc2nc(N[C@H]3CCCC[C@H]3N)ncc2C(N)=O)c1.Cl` [GSK986310], with 17%; and `c1ccc(Oc2ccc(Nc3ccnc4cc(-c5ccc(CN6CCCCC6)o5)ccc34)cc2)nc1` [GW567143], with 66%; and `CC(C)c1nc(-c2ccc(F)c(NS(=O)(=O)c3c(F)cccc3F)c2)c(-c2ccnc(Nc3ccc(N4CCOCC4)nc3)n2)s1` [GSK1804250], with 97.3%.
With `CCNc1nccc(-c2c(-c3ccc(F)cc3)ncn2C2CCN(C)CC2)n1`, the “%Inh” value stood at 9%.
`Fc1cc(Cl)ccc1Nc1ccnc2cc(-c3ccc(CN4CCSCC4)o3)ccc12` [GW560106]: the “%Inh” value was 91.2%.
As to `NCCC(NC(=O)c1cc(Br)c(-c2ccnc3[nH]ccc23)s1)c1ccccc1.O=C(O)C(F)(F)F.O=C(O)C(F)(F)F` (centres unmarked) [GSK1307810], the “%Inh” value stood at 27%.
Turning to `Cc1ccc(NC(=O)c2ccc(Cl)c(Cl)c2)cc1-c1ccc(C(=O)Nc2ccncc2)cc1` [GSK1398460], the “%Inh” value was found to be 16%.
`O=C(O)C(F)(F)F.O=c1[nH]ccc2nc(N[C@@H]3CCNC3)nc(Nc3cc(Cl)cc(Cl)c3)c12` [GSK2188764]: the “%Inh” value came out at 17%.
As to `Nc1ncnc2scc(-c3ccc(NC(=O)Cc4cc(F)ccc4F)cc3)c12.O=C(O)C(F)(F)F` [SB-731254-M], the “%Inh” value worked out at 98.8%.
Then `Cc1ccc(NC(=O)c2ccnc(N3CCCCC3)c2)cc1-c1ccc(C(=O)NCC2CC2)cc1` [GW775610], with 5%; and `Fc1cc(Cl)ccc1Nc1ccnc2cc(-c3ccc(CN4CCOCC4)o3)ccc12` [GW560109], with 91.7%; and `CS(=O)(=O)c1cccc(CNc2nc(Nc3ccc4c(c3)CCC(=O)N4)ncc2C(F)(F)F)c1`, with 21%.
With `Cc1cc(-c2c(-c3ccc(F)cc3)ncn2CCCN2CCOCC2)nc(N)n1` [SB-222517] the figure was 0%.
In the case of `CN1CCN(Cc2ccc(NC(=O)Nc3ccc(N(C)c4ccnc(Nc5ccc(CS(C)(=O)=O)cc5)n4)cc3)cc2)CC1.Cl` [GW827654], the “%Inh” value is recorded as 94.5%.
As for `COc1cccc(C2=C(Nc3cccc(O)c3)C(=O)NC2=O)c1` [SB-390771], the “%Inh” value was 49%.
